Compound activity deposited in PubChem by National Center for Advancing Translational Sciences (NCATS).
HCV inh – inhibitors of hepatitis C virus infection. Potency, µM (titrated, usually from 41.8 µM), inactives show top-dose activity change, negative = inhibition, usual class: inhibitors. 3.4% of 340,000 active. Huh7.5.1 HCVcc-Cre infection, luciferase reporter, 44 h. AID 651820; further: potency means the concentration at half of the fitted maximal effect
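Antiviral activity was scored by luciferase reporter output from cells infected with HCVcc-Cre (~0.5 moi) in presence of compound, 44 h infection period, cells seeded 1,000/well 4 h prior.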
Pf growth 96h – P. falciparum growth inhibition at 96 hours. P. falciparum luciferase reporter growth, 96 h. Potency, µM (titrated, usually from 28.7 µM), for the others: top-dose activity change, negative = inhibition, actives largely listed as inhibitors. 6.9% of 320,000 active; further: potency means the concentration at half of the fitted maximal effect
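P. falciparum expressing integrated firefly luciferase grown in erythrocytes (2% hematocrit, 0.05% parasitemia final) with compounds for 96 hours at 37 C, 5% CO2. Growth inhibition read as loss of luminescence after adding luciferase detection reagent.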
HCMV inh – human cytomegalovirus inhibition; HFF cells, HCMV-luciferase reporter, 72 h; active compounds read low; activity change, negative = inhibition, % at 57.5 µM; AID 1259415; 4.5% of 410,000 active; in the data active means activity change below about -60%; inconclusive means no clear call, values can overlap the other calls; inactive means above about -39%
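HFF cells seeded 16 h at 37C, treated with compounds, infected with luciferase-reporter HCMV at MOI 1 PFU/cell; luciferase read at 72 h post infection, normalized to buffer-only and Salinomycin controls.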
Pf growth 48h – P. falciparum growth inhibition at 48 hours (one generation); P. falciparum luciferase growth in erythrocytes, 48 h; Potency, µM (highest dose often 28.7 µM), without a hit: at the top dose activity change, negative = inhibition, actives largely listed as inhibitors; 5.9% of 310,000 active; AID 504832; further: potency means the concentration at half of the fitted maximal effect
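Firefly luciferase activity from engineered P. falciparum reports growth; inhibitors lower the luminescent signal. Cultures contained 2% hematocrit erythrocytes at 0.1% final parasitemia.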
The depositor's hits bear a star; ? = inconclusive; / = no result shown. A selection: hits, their analogues and other compounds. The true share with any hit is near 13%. Unless noted, the call rests on the fitted dose curve; in most records, active means well fitted inhibition curve with a large enough effect; inconclusive means small, poorly fitted or top-dose-only effect, or another doubt; inactive means no such curve, though single readings can be large or run the other way. On the % scale 0 is the no-effect control and ±100 the full control effect.

SMILES	HCV inh	Pf growth 96h	HCMV inh	Pf growth 48h
COc1ccc(N(Cc2cccs2)C(=O)c2ccc(OC)c(Cl)c2)cc1	/	/	-91*	/
Cc1ccc(C(=O)Nc2ccccc2N2CCCCC2)cc1S(=O)(=O)N1CCOCC1	?	/	-32	/
CCOc1ccc(NC(=O)Cn2ccn(-c3ccc(F)c(F)c3)c(=O)c2=O)cc1	/	/	18	/
O=C(C1CCCCC1)N1CCN(c2nc(-c3ccc(F)cc3)cs2)CC1	?	4%	-60*	-1%
Cc1oc(-c2cccc(Cl)c2)nc1CS(=O)(=O)CC(=O)NC1CCCC1	-7%	?	-62*	23%
Cc1csc2nc(COC(=O)c3ccc(NC(=O)C(C)Oc4ccccc4)cc3)cc(=O)n12 (centres undefined)	/	/	-1	/
CC(=O)c1ccc(C(=O)N(Cc2cccnc2)c2nc3c(Cl)cccc3s2)cc1	/	/	0	/
Cc1cccc(NC(=O)CSc2nc3ccccc3nc2N2CC(C)OC(C)C2)c1 (centres undefined)	11µM*	9.3µM*	-11	?
Cc1ccc(C)c(Cn2nnc3c(=O)[nH]c(C(=O)NCc4ccco4)nc32)c1	/	?	-10	-10%
COc1ccc(CNc2ncnc3cc(OC)c(OC)cc23)cc1	?	2.1µM*	1	4.1µM*
CC(C(=O)O)n1ncc2ccccc2c1=O (centres undefined)	7%	32%	0	2.6µM*
CN(C)CCC#CC1(O)c2ccccc2-c2ccccc21	-7%	58%	14	12%
C=CCNC(=O)CN1CCN(C(c2ccccc2)c2ccccc2)CC1	?	13µM*	65	?
CC1(C)O[C@H]2C[C@@H]3[C@H]4CCC5=CC(=O)CC[C@@]5(C)[C@]4(F)[C@@H](O)C[C@@]3(C)[C@@]2(C(=O)CCl)O1	/	4.1µM*	/	5.1µM*
CCCNC(=O)c1c(NC(=O)c2ccccc2)sc2c1CCC(C(C)(C)C)C2 (centres undefined)	/	/	-6	/
CC(C)(C)c1ccc(C(=O)Nc2ccc(CC(=O)O)cc2)o1	-4%	2.3µM*	-74*	/
COc1ccc(-c2csc(NC(=O)CS(=O)(=O)c3ccccc3)n2)cc1OC	/	/	-38	/
CCc1ccccc1NC(=O)CN1C(=O)CCSc2ccc(S(=O)(=O)N3CCCC3)cc21	/	/	25	/
CC(=O)c1c(C)[nH]c(C(=O)Nc2ccc(F)c(F)c2F)c1C	?	?	109	13µM*
CC(=O)Nc1ccc(S(=O)(=O)N(C)c2ccc(OCC(=O)Nc3ccccc3C(C)=O)cc2)cc1	?	?	-35	?
Cc1nn(Cc2c(F)c(F)c(F)c(F)c2F)c(C)c1NC(=O)c1ccc(COc2ccccc2Cl)cc1	2%	0%	-5	-1%
O=C(Nc1nnc(-c2ccccc2)o1)NC1CCCCC1	-28%	3.7µM*	-23	12µM*
Cc1ccc(CNC(=O)CCCn2c(=O)c3ccccc3n(CC(=O)Nc3ccc(C)c(C)c3)c2=O)cc1	/	/	-1	/
CCCOc1ccc(-c2nonc2NC(=O)c2oc3ccc(Cl)cc3c2C)cc1OCCC	/	/	10	/
Cc1ccc(S(=O)(=O)NCCc2nnc3ccc(SCc4ccccc4F)nn23)cc1	/	/	9	/
SMILES	HCV inh	Pf growth 96h	HCMV inh	Pf growth 48h
COc1ccccc1NC(=S)N1C2CCC1CC(NC(=O)NC13CC4CC(CC(C4)C1)C3)C2 (centres undefined)	-18%	4.7µM*	?	?
Cc1nc(SCC(=O)NNC(=O)c2ccc(F)cc2)c2ccccc2n1	11%	/	3	/
COc1ccc(S(=O)(=O)N2CCCCC2)cc1NC(=O)c1[nH]c(C)c(C(C)=O)c1C	-9%	/	66	/
CN(CC(=O)Nc1cccc(F)c1)C(=O)C1CCN(S(=O)(=O)c2ccc3c(c2)OCCO3)CC1	?	4.1µM*	-8	9.3µM*
CCC1CCCCN1CCCNC(=O)c1cc2c(Cl)nc3ccc(C)cc3c2s1 (centres undefined)	/	/	-106*	/
Cc1ccc(NC(=O)CN2C(=O)C(c3ccc(C)cc3)=NC23CCCCCC3)cc1	/	/	-20	/
Cc1ccc(C)n1-n1c(C)nc2sc3c(c2c1=O)CCCCC3	-3%	12µM*	-29	12µM*
COC(=O)C(Nc1ccccc1Cl)(c1cc(C)c(O)c(C)c1)C(F)(F)F (centres undefined)	14µM*	/	-78*	9.3µM*
COc1cc(OC)cc(C(=O)N[C@H](C(=O)Nc2ccc(F)cc2F)C(C)C)c1	-16%	-9%	11	/
COc1ccc(/C=C/C(=O)OCC(=O)c2ccc3c(c2)NC(=O)CO3)c(OC)c1	11µM*	26%	?	22%
COc1ccc(NC(=O)Nc2ccc(C)cc2OC(F)F)cc1OC	6.3µM*	-1%	-2	?
CCC(=O)N1[C@@H]2c3ccc(C4=CCCCC4)c(=O)n3C[C@H]1[C@H](CO)[C@H]2C(=O)N[C@@H](C)c1ccccc1	/	/	-9	/
